Screening results from PubChem.
ROC1-CUL1 inh = blocks human RBX1-Cullin-1 di-ubiquitin formation; P62877+Q13616; in vitro K48 di-Ub FRET, acceptor:donor ratio, 45 min; inhibition, % at 10 µM; hit rate 0.6% among 140,000; in the data active = inhibition above about 25%
* marks the source's active call; other numbers are inactive results. The entries come from a sample that favours hits as a whole.

SMILES	ROC1-CUL1 inh
CCN(CC)c1ccc(/C=N\NC(=O)CCc2c(C)n[nH]c2C)c(O)c1	5.4
COc1ccc(S(=O)(=O)Nc2ccc(-c3cn4c(C)csc4n3)cc2)cc1	2.5
CCOc1cccc(CNc2ccc(O)cc2)c1OCc1ccccc1	97.0*
O=C1NN(c2ccc(I)cc2)C(=O)/C1=C\c1cccc(I)c1	4.1
COCC(=O)Nc1cc(C(=O)NC(c2ccccn2)C(F)(F)F)c2c(c1)nc(C1CCC1)n2C (stereo not given)	3.9
COc1cccc(-c2[nH]c3c(c2-c2c(-n4cccc4)n(C)c(=O)[nH]c2=O)c(=O)[nH]c(=O)n3C)c1	3.0
CCOC(=O)C1=C(C)N=c2s/c(=C\c3ccc(O)c(Br)c3)c(=O)n2C1c1ccc(OC)cc1 (stereo not given)	35.3*
COc1cc(S(=O)(=O)N2CCN(c3cccc(C(F)(F)F)c3)CC2)c(C)cc1C	-6.1
CCOc1cc(CNCc2cccs2)cc(Br)c1OC	-8.3
Fc1c(F)c(F)c2nc3c(cc2c1F)c(-c1ccccc1)nn3-c1ccccc1	2.6
O=C1NC(=S)NC(=O)C1=Cc1c(OCc2ccc(Br)cc2)ccc2ccccc12	58.4*
Cc1cc(C)n(CCCN(C)[C@@H]2c3ccccc3C3(CCNCC3)[C@H]2O)n1	-4.9
Cc1[nH]n(-c2ccccc2)c(=O)c1C(c1ccco1)c1c(C)[nH]n(-c2ccccc2)c1=O	4.9
CCOC(=O)C(NC(=O)c1ccco1)(Nc1nc2ccc(OCC)cc2s1)C(F)(F)F (stereo not given)	10.4
NC(=O)c1c(SCC(=O)c2ccccc2)sc(C(=O)c2ccccc2)c1N	31.1*
O=C(CSc1ncccc1C(=O)O)c1ccc(O)c(O)c1	30.7*
O=C1Nc2ccc(Br)cc2/C1=C\c1nc2ccccc2c(=O)n1-c1cccc(C(=O)O)c1	31.7*
Cc1cc(NNC(=O)OCc2ccccc2)c2ccccc2n1	-0.9
O=C(NCc1ccccn1)C1CCCC1	-10.4
Cc1ccc(NC(=S)N/N=C/c2ccccc2[N+](=O)[O-])cc1	-6.1
CCOc1ccc(N2C(=O)/C(=C/c3cccn3-c3cccc(C(=O)O)c3)C(=O)NC2=S)cc1	18.8
Cc1ccc(CCC(=O)Nc2c(C)cccc2C)cc1	3.7
CCOc1ccc(/C=C2/C(=O)NN(c3ccc(I)cc3)C2=O)cc1	-2.8
CC(Oc1ccccc1)C(=O)Nc1nc2ccccc2s1 (stereo not given)	2.9
CC(C)(C)c1ccc(C(=O)Oc2ccc3c(-c4ccccc4C(=O)O)c4ccc(=O)cc-4oc3c2)cc1	33.4*
SMILES	ROC1-CUL1 inh
CCC1CCCCN1C(=O)c1coc(COc2ccc(C)cc2OC)n1 (stereo not given)	-5.0
CCN(CC)c1ccc(/C=C2/C(=O)NN(c3cccc(Br)c3)C2=O)cc1	0.3
CCCCCCCCCCCCCCCCCCOc1ccc(/C=C/C(=O)O)cc1I	5.0
O=C1NN(c2ccccc2)C(=O)/C1=C/c1cc(Br)ccc1OCCCOc1ccc(Cl)cc1	18.1
O=C1CCC(=O)C23C(=O)c4ccccc4C(=O)C12C1C=CC3C1 (stereo not given)	-0.2
C[n+]1cc(N=C([O-])C(F)(F)F)oc1-c1ccccc1	-3.7
CCOc1cc(C(c2c(C)[nH]n(-c3ccccc3)c2=O)c2c(C)[nH]n(-c3ccccc3)c2=O)ccc1OCc1ccc(Cl)cc1	18.8
O=C(O)CCC(=O)N1N=C(c2cccs2)CC1c1cccs1 (stereo not given)	8.4
Cc1oc(-c2cc(F)ccc2F)nc1CN(Cc1ccccn1)C[C@@H]1CCC(=O)N1	-3.3
Cc1oc(-c2ccccc2NC(=O)C2CCC2)nc1CNC(=O)c1ccc(N2CCCC2=O)cc1	-0.1
Cc1ccc2nc(CCC(C)C3CCC4C5CC[C@@H]6CC(O)CC[C@]6(C)C5CC[C@]34C)[nH]c2c1 (stereo not given in full)	-1.0
CCn1cc(CNC(=O)c2ccc(OC3CCN(C(C)=O)CC3)c(OC)c2)cn1	-16.6
O=C(O)c1ccc(/C=C2\SC(=S)N(NC(=O)c3ccccc3)C2=O)cc1	-1.8
O=C(c1ccncc1)N1CCCC(N2CCN(Cc3ccc4c(c3)OCO4)CC2)C1 (stereo not given)	0.1
O=C1C=CC2=C(c3ccccc3C(=O)O)C3C=CC(=O)C(Br)C3OC2=C1Br (stereo not given)	113.3*
COC(=O)c1c(C)sc(-c2c(-c3ccc4c(c3)OCCO4)[nH]c3[nH]c(=O)[nH]c(=O)c23)c1O	7.8
CCOc1ccccc1/C=C1\SC(=S)N(CC(=O)O)C1=O	3.7
COc1cc(OC)nc(-n2ncc(C(C)=O)c2C)n1	-8.9
O=C1NN(c2ccccc2)C(=O)/C1=C/c1ccccc1OCCCOc1ccccc1	9.5
CCCCC(=O)Nc1cccc2cccc(S(=O)(=O)O)c12	94.8*
CC(=O)NC1=NC(=O)/C(=C/c2cc(C)n(-c3cccc(C(=O)O)c3)c2C)S1	50.3*
COc1ccc(C(=O)N2CCC(N3CCCC(C(=O)NC4CC4)C3)CC2)o1 (stereo not given)	-0.6
COc1ccc2c(c1)C=C1C(=CC(=O)CC1(C)C)O2	111.5*
CC(=O)C1C(=O)C(=O)N(CCCN(C)C)C1c1ccc(O)cc1 (stereo not given)	8.3
O=C1NC(=S)N(c2ccc(Br)cc2)C(=O)/C1=C/c1ccc(Sc2nc3ccccc3[nH]2)o1	107.6*
SMILES	ROC1-CUL1 inh
CCOc1cc(/C=C2/C(=N)N3C=C(C)SC3=NC2=O)ccc1OS(C)(=O)=O	-1.5
CCN1C(=O)C(NC(C)=O)c2cccc(C(F)(F)F)c21 (stereo not given)	17.0
COc1ccc(CCNC(=O)C2C[C@H](C)CC[C@H]2C(C)C)cc1OC (stereo not given in full)	11.3
CCOc1cc(CNc2ccc(O)cc2)cc(Br)c1OCc1ccccc1	3.8
CC(=O)N1CCc2cc(S(=O)(=O)NC(CC(C)C)C(=O)NCc3ccccc3)ccc21 (stereo not given)	2.7
CC(OC1CC(=O)CC2C(=O)c3c(O)ccc(O)c3C(=O)C12)c1ccc2ccccc2c1 (stereo not given)	97.2*
O=C1c2ccccc2C(=O)C(Cl)(Cl)C1(Cl)Cl	-7.9
O=C1C2CSCN2C(=O)N1c1ccc(F)cc1 (stereo not given)	-6.6
Cc1ccc(/C=C2\SC(=Nc3ccc(C)c(C)c3)NC2=O)o1	-4.7
CCCCOc1ccc(C2C3=C(CCCC3=O)OC(=N)C2C#N)cc1OC (stereo not given)	2.9
CCCCC1(C)OC(=O)C(=Cc2ccc3c(c2)OCO3)C(=O)O1 (stereo not given)	-4.8
Cc1sc2nc(-c3ccccc3)[nH]c(=O)c2c1C	7.1
Cc1ccc(/C=C2\C(=O)NN(c3ccc(I)cc3)C2=O)cc1	63.3*
Cc1c(Cc2ccccc2)c(=O)oc2c(CN(C)C)c(O)ccc12	-11.6
CCC(=O)N1CCc2cc(S(=O)(=O)NC(CC(C)C)C(=O)NCCc3ccccc3)ccc21 (stereo not given)	-0.4
CCOc1c(/C=C(\C#N)C(N)=O)c2ccccc2n1CC	3.3
CC(=O)Oc1ccc(O)c2c1C(=O)C=CC2=O	105.0*
COc1cccc2c1Oc1nc(-c3ccccc3)nc(SCC(=O)Nc3ccccc3)c1C2	-6.3
COc1ccc(Br)cc1CNc1ccc(O)cc1	41.1*
COc1cc(/C=C/c2nc(-c3ccccc3O)n(-c3ccccc3)n2)ccc1O	12.0
COc1cc(/C=c2/sc3n(c2=O)C(c2ccccc2Cl)C2=C(N=3)c3ccccc3CC2)ccc1OCc1ccc2c(c1)OCO2 (stereo not given)	-1.2
CC(=O)OC1CC2CCCCC2(C)C2CC(O)C(C)(C3SCCS3)CC12 (stereo not given)	6.5
Cn1cc(-c2ccnc(NCc3ccccc3N3CCC(CO)CC3)n2)cn1	9.4
